Experimental data taken from PubChem BioAssay AID1159580 (chemical genetic matrix, 2015).
About 2,000 (36%) of roughly 5,500 compounds were called active. Another 18% or so got no clear call; they are omitted. Cut-off read from the data, not from the text of the source: active = normalized growth mostly below about 0.91 (no sharp cut-off); inconclusive = no clear call, values can overlap the other calls; inactive = mostly above about 0.92. The list shows a part of the results.

Assay: chemical genetic growth profiling, strain panel (AID 1159580);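 note: tested at 20 µM; growth read once vehicle control cultures reached saturation at 30 °C; 1 = growth at the plate median or of vehicle wells; lower values mean less growth of the strain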
Conditions: growth OD

Measured: normalized growth

CC1(C)S[C@@H]2[C@H](NC(=O)[C@H](NC(=O)N3CCNC3=O)c3ccccc3)C(=O)N2C1C(=O)O (stereo partly drawn)
inactive: S. cerevisiae deletion strains, locus YJR075W, strain HOC1, hits give low values 1.01 | S. cerevisiae deletion strains, locus YKL009W, strain mrt4, hits give low values 0.967 | S. cerevisiae deletion strains, locus YKL068W, hits give low values 0.979 | S. cerevisiae deletion strains, locus YKL085W, strain MDH1 (second series), hits give low values 0.998 | S. cerevisiae deletion strains, locus YKL085W, strain MDH1, hits give low values 0.998 | S. cerevisiae deletion strains, locus YKL160W, strain elf1, hits give low values 0.957 | S. cerevisiae deletion strains, locus YKL190W, strain CNB1, hits give low values 0.995 | S. cerevisiae deletion strains, locus YKR001C, strain vps1, hits give low values 1 | S. cerevisiae deletion strains, locus YKR026C, strain gcn3, hits give low values 0.999 | S. cerevisiae deletion strains, locus YKR091W, strain srl3, hits give low values 0.974 | S. cerevisiae deletion strains, locus YLL001W, strain dnm1, hits give low values 0.957 | S. cerevisiae deletion strains, locus YLL026W, hits give low values 0.984 | S. cerevisiae deletion strains, locus YLL041C, strain sdh2, hits give low values 0.983 | S. cerevisiae deletion strains, locus YLR027C, strain aat2, hits give low values 0.976 | S. cerevisiae deletion strains, locus YLR039C, strain RIC1, hits give low values 1 | S. cerevisiae deletion strains, locus YLR058C, strain SHM2, hits give low values 0.989 | S. cerevisiae deletion strains, locus YLR102C, strain apc9, hits give low values 0.992 | S. cerevisiae deletion strains, locus YLR113W, strain HOG1, hits give low values 0.956 | S. cerevisiae deletion strains, locus YLR221C, strain rsa3, hits give low values 0.964 | S. cerevisiae deletion strains, locus YLR258W, strain gsy2, hits give low values 0.988 | S. cerevisiae deletion strains, locus YLR262C, strain YPT6 (second series), hits give low values 0.958 | S. cerevisiae deletion strains, locus YLR262C, strain YPT6, hits give low values 0.98 | S. cerevisiae deletion strains, locus YLR268W, strain sec22, hits give low values 0.993 | S. cerevisiae deletion strains, locus YLR320W, strain mms22, hits give low values 0.956 | S. cerevisiae deletion strains, locus YLR330W, strain CHS5, hits give low values 0.997 | S. cerevisiae deletion strains, locus YLR342W, strain FKS1 (second series), hits give low values 1.01 | S. cerevisiae deletion strains, locus YLR342W, strain FKS1, hits give low values 0.993 | S. cerevisiae deletion strains, locus YLR357W, strain rsc2, hits give low values 0.977 | S. cerevisiae deletion strains, locus YLR370C, strain arc18, hits give low values 0.98 | S. cerevisiae deletion strains, locus YLR371W, strain rom2, hits give low values 0.997 | S. cerevisiae deletion strains, locus YLR384C, strain iki3, hits give low values 0.976 | S. cerevisiae deletion strains, locus YLR418C, strain cdc73, hits give low values 0.995 | S. cerevisiae deletion strains, locus YML016C, strain PPZ1, hits give low values 1 | S. cerevisiae deletion strains, locus YML032C, strain rad52, hits give low values 1.01 | S. cerevisiae deletion strains, locus YML120C, strain ndi1, hits give low values 0.959 | S. cerevisiae deletion strains, locus YML124C, strain tub3, hits give low values 0.996 | S. cerevisiae deletion strains, locus YMR058W, strain fet3, hits give low values 0.973 | S. cerevisiae deletion strains, locus YMR078C, strain ctf18, hits give low values 0.98 | S. cerevisiae deletion strains, locus YMR125W, strain sto1, hits give low values 1 | S. cerevisiae deletion strains, locus YMR129W, hits give low values 0.991 | S. cerevisiae deletion strains, locus YMR205C, strain PFK2, hits give low values 0.954 | S. cerevisiae deletion strains, locus YMR223W, strain ubp8, hits give low values 0.962 | S. cerevisiae deletion strains, locus YMR231W, strain pep5, hits give low values 0.985 | S. cerevisiae deletion strains, locus YMR307W, strain GAS1, hits give low values 1.08 | S. cerevisiae deletion strains, locus YNL067W, strain RPL9B, hits give low values 1.02 | S. cerevisiae deletion strains, locus YNL071W, strain lat1, hits give low values 0.989 | S. cerevisiae deletion strains, locus YNL128W, strain TEP1, hits give low values 0.991 | S. cerevisiae deletion strains, locus YNL183C, strain NPR1, hits give low values 0.942 | S. cerevisiae deletion strains, locus YNL209W, strain ssb2, hits give low values 0.989 | S. cerevisiae deletion strains, locus YNL233W, strain BNI4, hits give low values 1.04 | S. cerevisiae deletion strains, locus YNL248C, strain rpa49, hits give low values 0.993 | S. cerevisiae deletion strains, locus YNL250W, strain rad50, hits give low values 0.975 | S. cerevisiae deletion strains, locus YNL271C, strain bni1, hits give low values 1 | S. cerevisiae deletion strains, locus YNL298W, strain CLA4, hits give low values 0.978 | S. cerevisiae deletion strains, locus YNL307C, strain MCK1, hits give low values 0.994 | S. cerevisiae deletion strains, locus YNL322C, strain KRE1 (second series), hits give low values 0.983 | S. cerevisiae deletion strains, locus YNL322C, strain KRE1, hits give low values 0.993 | S. cerevisiae deletion strains, locus YNR049C, strain mso1, hits give low values 0.975 | S. cerevisiae deletion strains, locus YNR052C, strain pop2, hits give low values 0.986 | S. cerevisiae deletion strains, locus YOL006C, strain TOP1, hits give low values 1.04 | S. cerevisiae deletion strains, locus YOL012C, strain htz1 1.4 | S. cerevisiae deletion strains, locus YOL147C, strain pex11, hits give low values 0.985 | S. cerevisiae deletion strains, locus YOR001W, strain rrp6, hits give low values 0.981 | S. cerevisiae deletion strains, locus YOR061W, strain CKA2, hits give low values 1 | S. cerevisiae deletion strains, locus YOR069W, strain VPS5, hits give low values 0.988 | S. cerevisiae deletion strains, locus YOR070C, strain gyp1, hits give low values 0.992 | S. cerevisiae deletion strains, locus YOR080W, strain dia2, hits give low values 0.969 | S. cerevisiae deletion strains, locus YOR083W, strain WHI5, hits give low values 0.957 | S. cerevisiae deletion strains, locus YOR106W, strain vam3, hits give low values 0.951 | S. cerevisiae deletion strains, locus YOR136W, strain idh2, hits give low values 0.996 | S. cerevisiae deletion strains, locus YOR144C, strain elg1, hits give low values 1.01 | S. cerevisiae deletion strains, locus YOR184W, strain ser1, hits give low values 0.991 | S. cerevisiae deletion strains, locus YOR231W, strain MKK1, hits give low values 0.975 | S. cerevisiae deletion strains, locus YOR265W, strain rbl2, hits give low values 0.983 | S. cerevisiae deletion strains, locus YOR270C, strain vph1, hits give low values 0.968 | S. cerevisiae deletion strains, locus YOR290C, strain snf2, hits give low values 0.936 | S. cerevisiae deletion strains, locus YOR316C, strain cot1, hits give low values 0.99 | S. cerevisiae deletion strains, locus YPL051W, strain arl3, hits give low values 0.99 | S. cerevisiae deletion strains, locus YPL078C, strain atp4, hits give low values 0.974 | S. cerevisiae deletion strains, locus YPL106C, strain sse1, hits give low values 0.944 | S. cerevisiae deletion strains, locus YPL240C, strain hsp82, hits give low values 0.985 | S. cerevisiae deletion strains, locus YPL256C, strain CLN2, hits give low values 0.955 | S. cerevisiae deletion strains, locus YPR119W, strain clb2, hits give low values 0.997 | S. cerevisiae deletion strains, locus YPR141C, strain kar3, hits give low values 0.989 | S. cerevisiae deletion strains, locus YPR163C, strain tif3, hits give low values 0.975 | S. cerevisiae deletion strains, locus YPR167C, strain met16, hits give low values 0.985 | S. cerevisiae deletion strains, strain wtn01, hits give low values 1 | S. cerevisiae strains, strain wild type, hits give low values 1
